HTR5A ag ctr: HTR5A agonism, opioid heterodimer counter-screen | P47898 | HTR5A agonist assay, luminescence, cell-based | activation, % at 9.3 µM | 340,000 compounds, 0.61% hits | AID 504692; in the data active means activation mostly above about 9.5%, no sharp cut-off; inactive means mostly below about 7.6%
Target sequence (P47898 whole entry, looked up): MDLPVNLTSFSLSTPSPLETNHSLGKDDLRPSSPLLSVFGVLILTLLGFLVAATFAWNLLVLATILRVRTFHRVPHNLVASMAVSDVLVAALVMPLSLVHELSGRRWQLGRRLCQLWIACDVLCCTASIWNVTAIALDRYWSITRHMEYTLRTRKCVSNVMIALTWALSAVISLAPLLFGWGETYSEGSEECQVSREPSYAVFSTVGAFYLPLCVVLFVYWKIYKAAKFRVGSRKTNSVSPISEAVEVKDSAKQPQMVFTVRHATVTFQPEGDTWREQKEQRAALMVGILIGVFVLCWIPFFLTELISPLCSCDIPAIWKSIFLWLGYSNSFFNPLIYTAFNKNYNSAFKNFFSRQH
HTR5A inv ctr: inverse agonist of human HTR5A in OPRM1-OPRD1 counter-screen | HTR5A cell line, luminescence, inverse agonism | inhibition, % at 9.3 µM | 340,000 compounds, 0.083% hits | AID 504634; in the data active means inhibition mostly above about 23%, no sharp cut-off; inactive means mostly below about 18%
MOR-DOR ag: OPRM1-OPRD1 heterodimerization agonism. P35372+P41143. cells, luminescence. activation, % at 9.3 µM. 340,000 compounds, 0.3% hits. AID 504326; in the data active means activation above about 18%
MOR-DOR inv ag-1: inverse agonist of human OPRM1-OPRD1 heterodimerization; P35372+P41143; cell-based MOR-DOR heterodimer luminescence, inverse agonism; inhibition, % at 9.3 µM; 340,000 compounds, 0.21% hits; AID 504357; in the data active means inhibition above about 22%, passing the limit was not always enough
MOR-DOR inv conf: OPRM1-OPRD1 heterodimer inverse agonism, confirmation; AID 504900; inhibition, % at 9.3 µM; 580 compounds, 20% hits; cells expressing OPRM1/OPRD1 heterodimer, luminescence; shares compounds with MOR-DOR inv ag-1; in the data active means inhibition above about 32%
HTR5A inv ctr2: counter-screen for OPRM1-OPRD1 inverse agonists: human HTR5A inverse agonism; shares compounds with MOR-DOR inv ag-1; 580 tested, under 10 active; AID 504914; inhibition, % at 9.3 µM; HTR5A-expressing cells, luminescence
MOR-DOR inv ag-2: opioid heterodimer inverse agonism, HTR5A counter-screen | shares compounds with HTR5A inv ctr | U2OS counter-screen cells, complementation luminescence | inhibition, % at 9.3 µM | 190 tested, under 10 active | AID 504912
HTR5A inv conf: confirmation of human HTR5A inverse agonists | HTR5A-expressing cells, inverse agonism, luminescence | inhibition, % at 9.3 µM | AID 504916 | shares compounds with HTR5A inv ctr | 190 tested, under 10 active
Hits are given with their value; i = inactive; nt = no result given. A selection: hits, their analogues and other compounds. The true share with any hit is near 1.1%. Unless noted, how the calls were made is not given here.

SMILES	HTR5A ag ctr	HTR5A inv ctr	MOR-DOR ag	MOR-DOR inv ag-1	MOR-DOR inv conf	HTR5A inv ctr2	others
CCOC(=O)C1CCCN(C(=O)COc2ccc(C(=O)c3ccccc3)cc2)C1 (configuration not stated)	i	i	i	i	nt	nt
CCOc1ccc(S(=O)(=O)NCCC(=O)NCCOc2ccccc2OC)cc1	i	i	i	i	nt	nt
ON(CCc1ccncc1)Cc1ccccc1	i	i	i	44	i	i
O=C(/C=C/c1ccc2c(c1)OCO2)c1ccc(O)cc1O	i	i	i	i	nt	nt
CCN(CC)c1ccc(C(=O)O)cc1	i	i	i	i	nt	nt
Fc1ccccc1NC(=S)NNc1ncc(C(F)(F)F)cc1Cl	i	i	i	44	i	i
COc1ccc(/C=C/c2ccc3cccc(O)c3n2)c(OC)c1OC	i	34.8	i	i	nt	nt	MOR-DOR inv ag-2=i;HTR5A inv conf=i
COc1ccc(S(=O)(=O)NCCC(=O)Nc2ccc(C)cc2)cc1	i	i	i	i	nt	nt
N#C/C(=C(\O)Cc1ccccc1)c1nc2ccccc2[nH]1	i	i	i	i	nt	nt
COC(=O)C1NN=C(C(=O)c2ccc(Cl)cc2)C1c1ccc(OC)cc1 (configuration not stated)	i	i	i	46.9	i	i
COc1ccc(OCCCC(=O)N(C)CC(=O)Nc2ccccc2Cl)cc1	i	i	i	i	nt	nt
Cc1[nH][nH]c(=O)c1C(c1c(C)[nH][nH]c1=O)c1cn(Cc2ccc(F)cc2)c2ccccc12	i	i	i	43	i	i
O=C(N/N=C/c1ccc(Br)cc1)c1ccc(NC(=O)c2ccccc2)cc1	i	i	i	i	nt	nt
COc1ccc(-c2nc3c(c(SCC(=O)N4CCOCC4)n2)Cc2c(CO)cnc(C)c2O3)cc1	i	i	i	i	nt	nt
COC(=O)c1nccc2c1[nH]c1ccccc12	i	i	i	i	nt	nt
CCOCCCNC(=O)c1cc2c(s1)-c1ccccc1SC2	i	i	i	i	nt	nt
Cc1cc(O)c(/C=N/Nc2cccc(Cl)c2)c(=O)o1	i	i	i	i	nt	nt
Clc1cccc(CN2CCC3CC2c2cc(N4CCCCC4)ccc23)c1 (configuration not stated)	i	27.8	i	i	nt	nt	MOR-DOR inv ag-2=i;HTR5A inv conf=i
Cc1cccc(-c2cc3c(nn2)-c2ccccc2C3=O)c1	i	i	i	88	i	i
COc1ccc(-n2c(N)c(C(=O)NCC3CCCO3)sc2=S)cc1 (configuration not stated)	i	i	i	i	nt	nt
Cc1ccccc1OCCCN1C(=O)C(=O)c2cccc(C)c21	i	i	i	49.6	i	i
Cc1c(C)c2c(c(C)c1O)CCC(C)(C(=O)O)O2 (configuration not stated)	i	i	i	i	nt	nt
CC(SC(=S)N(C)Cc1cccs1)C(=O)O (configuration not stated)	i	i	i	i	nt	nt
Cc1ccc2cc(CCNS(=O)(=O)c3ccc(Br)cc3)c(=O)[nH]c2c1C	i	i	i	i	nt	nt
FC(F)(F)c1cnc(NNC(=S)Nc2cccnc2)c(Cl)c1	i	i	i	66	45	i
SMILES	HTR5A ag ctr	HTR5A inv ctr	MOR-DOR ag	MOR-DOR inv ag-1	MOR-DOR inv conf	HTR5A inv ctr2	others
COc1ccc(C2(CNC(=O)C(=O)Nc3ccc(C)cc3)CCOCC2)cc1	i	i	i	i	nt	nt
COc1ccc(N=CC2=C(O)CC(c3ccccc3)CC2=O)c(OC)c1 (configuration not stated)	i	i	i	i	nt	nt
COc1ccc(CC(=O)N(C)CC(=O)Nc2c(C)cccc2C)cc1S(=O)(=O)N1CCOCC1	i	27.7	i	i	nt	nt	MOR-DOR inv ag-2=80.6;HTR5A inv conf=i
CN(CC(=O)Nc1cccc(F)c1)C(=O)c1ccc(N2CCCCC2)c([N+](=O)[O-])c1	i	i	i	i	nt	nt
C=CCn1c(=O)c2c(nc3n2CC(C)CN3c2cccc(OC)c2)n(C)c1=O (configuration not stated)	i	i	i	36	i	i
CN(CC(=O)NC1CCN(Cc2ccccc2)CC1)S(=O)(=O)c1ccc(Cl)cc1	i	i	i	i	nt	nt
CCOC(=O)C(=CNc1cc(C)ccc1C)C(=O)OCC	i	i	i	i	nt	nt
COc1ccc(Cn2c(O)c(C=Nc3ccccc3C(=O)O)c3ccccc3c2=O)cc1	i	i	i	i	nt	nt
Cc1ccc(-c2csc3ncnc(-n4nnc5ccccc54)c23)cc1C	i	i	i	i	nt	nt
Cn1cnc(S(=O)(=O)N2CCN(c3cccc(Cl)c3)CC2)c1	i	37.8	i	i	nt	nt	MOR-DOR inv ag-2=i;HTR5A inv conf=i
O=[N+]([O-])c1cccc(/C=N/Nc2nc(NCc3ccccc3)nc(N3CCOCC3)n2)c1O	i	87.7	i	i	nt	nt	MOR-DOR inv ag-2=i;HTR5A inv conf=i
Cn1nc(OCCOc2ccccc2)ccc1=O	i	39.8	i	i	nt	nt	MOR-DOR inv ag-2=i;HTR5A inv conf=i
CC(C)(C)OC(=O)C[C@H]1C/C=C\C[C@H](CC(=O)N[C@@H](CO)Cc2ccccc2)C(=O)N[C@H](C(C)(C)C)COC1=O	i	i	i	i	nt	nt
CCCCCC(=O)NNC(=S)NC(=O)c1ccccc1[N+](=O)[O-]	i	i	i	30	i	i
O=C(N/N=C/c1cccc2cccnc12)c1ccccc1O	i	i	i	36	i	i
O=C1C(=O)N(Cc2cccs2)c2ccccc21	i	i	i	48	i	i
CCC(=O)Oc1ccc(C(=O)Nc2cccc(C(=O)NCC(C)C)c2)cc1	i	i	i	32.4	i	i
CN1CCN(c2ccc(C(F)(F)F)cc2NC(=O)Nc2ccccc2)CC1	i	i	i	i	nt	nt
COc1cccc(/C=C/c2ccc3cccc(O)c3n2)c1OC	i	31.6	i	i	nt	nt	MOR-DOR inv ag-2=i;HTR5A inv conf=i
S=C(Nc1ccccc1)Nc1nccs1	i	i	i	33	i	i
N#CC1(NC(=O)COC(=O)c2nc(Cl)c(Cl)c(N)c2Cl)CCCCC1	i	i	i	i	nt	nt
Oc1cccc2ccc(/C=C/c3ccccc3Br)nc12	i	61.8	i	i	nt	nt	MOR-DOR inv ag-2=i;HTR5A inv conf=51.3
COc1ccc(-n2c(N)c(C(=O)NCc3ccco3)sc2=S)cc1	i	i	i	i	nt	nt
O=[N+]([O-])c1ccc(O)c(N=Cc2sc3ccccc3c2O)c1	i	46.1	i	i	nt	nt	MOR-DOR inv ag-2=i;HTR5A inv conf=i
Cc1cccc(C)c1NC(=S)NNc1ncc(C(F)(F)F)cc1Cl	i	i	i	32	i	i
COc1ccc(Cl)cc1C(=O)NNC(=O)COC(=O)CCN=C1NS(=O)(=O)c2ccccc21	i	71.3	i	i	nt	nt	MOR-DOR inv ag-2=i;HTR5A inv conf=i
CC12CC3CC(C1)CC(C(=O)NNC(=O)c1ccncc1)(C3)C2	i	i	i	i	nt	nt

Compound activity: PubChem, The Scripps Research Institute Molecular Screening Center
